Compounds with a hit are over-represented: about 2.4% of the library has one in this group of screens.
Pol beta inh-1: blocks human DNA polymerase beta activity | P06746 | Pol beta primer extension/strand displacement, fluorescence kinetic | Potency, µM (doses to about 114 µM), for inactives: at the highest dose activity change, negative = inhibition, actives largely listed as inhibitors | hit rate 1.3% among 340,000 | AID 485314; note: potency is the fitted concentration of half-maximal effect; % is set by controls: 0 for no effect and ±100 for the full control effect
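Pol beta (10 nM) and compounds were preincubated 15 min at room temperature, then 50 nM substrate (final) started primer extension/strand displacement. Reads were taken at 0 and 10 min; concentration-response data were fitted to a four-parameter Hill equation.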
Pol iota inh: DNA polymerase iota (human) inhibition; Pol iota fluorescent replication assay, 10 min; hit rate 1% among 390,000; Potency, µM (doses to about 115 µM), for inactives: top-dose activity, negative = inhibition, actives largely listed as inhibitors; Q9UNA4; note: potency is the fitted concentration of half-maximal effect
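Pol iota at 10 nM preincubated 15 min with compounds at room temperature; reaction started with fluorescent substrate, 50 nM final. Fluorescence read kinetically at 0 and 10 min; buffer-only wells as negative control.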
Pol eta inh-1: inhibitors of human DNA polymerase eta; recombinant Pol eta, fluorescent DNA replication assay; Potency, µM (top dose mostly 114 µM), without a hit: at the top dose activity change, negative = inhibition, most hits filed as inhibitors; hit rate 1.2% among 390,000; AID 588591; note: potency is the fitted concentration of half-maximal effect; % is set by controls: 0 for no effect and ±100 for the full control effect
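Pol eta (10 nM) was preincubated with compounds for 15 min at room temperature, after which fluorescent replication substrate (50 nM final) was added to start the reaction. Fluorescence was read kinetically at 0 and 10 min.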
L3MBTL1 inh-1: inhibitors of human L3MBTL1. Q9Y468. AlphaScreen L3MBTL1–H3K9me1 peptide binding. Potency, µM (doses to about 57.1 µM), for inactives: top-dose activity, negative = inhibition, hits mostly inhibitors. hit rate 0.66% among 230,000. AID 485360; note: potency is the fitted concentration of half-maximal effect; % is set by controls: 0 for no effect and ±100 for the full control effect; nearly all actives have a fitted effect of over 60% in size
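Read-out is AlphaScreen signal from streptavidin donor and nickel chelate acceptor beads (10 ug/mL final each) bridging L3MBTL1 (50 nM) and biotinylated K9-monomethylated H3(1-15) peptide (75 nM), after 30 min compound exposure at room temperature.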
Pol kappa inh-1: blocks human DNA polymerase kappa activity; Q9UBT6; purified Pol kappa, fluorescent DNA synthesis assay, 10 min; Potency, µM (series often up to 107 µM), inactives show top-dose activity, negative = inhibition, actives largely listed as inhibitors; hit rate 0.53% among 400,000; AID 588579; note: potency is the fitted concentration of half-maximal effect; % is set by controls: 0 for no effect and ±100 for the full control effect
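Activity was followed as the change in fluorescence between reads at 0 and 10 min after starting the reaction with 50 nM substrate. Beforehand, 10 nM polymerase had been preincubated with compound for 15 min at room temperature.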
Pol beta inh-2: Inhibitors of human DNA polymerase beta, hit validation | shares compounds with Pol beta inh-1 | Pol beta primer extension/strand displacement, fluorescence kinetic | Potency, µM, usual class: inhibitors | hit rate 87% among 250 | AID 540280; calls by dose curve; note: potency is the fitted concentration of half-maximal effect
Klenow inh: counter-screen for DNA polymerase beta inhibitors: Klenow fragment inhibition | shares compounds with Pol beta inh-1 | Klenow exo- polymerase counter-screen, fluorescent DNA substrate | activity change, negative = inhibition, % at 57.1 µM | 250 tested, under 10 active | AID 540300
HIV RT inh: inhibits HIV-1 reverse transcriptase in counter-screen; shares compounds with Pol beta inh-1; HIV-1 RT polymerase activity, counter-screen; activity % (negative = inhibition, positive = activation), % at 57.1 µM; 250 tested, under 10 active; AID 540301
POLB valid: DNA polymerase beta inhibition, radiolabeled validation | shares compounds with Pol beta inh-1 | radiolabeled primer extension gel assay, phosphorimager | inhibition, % at 10 µM | hit rate 91% among 110;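 active = inhibition at 10 µM of 30% or more; inconclusive = no clear call, values can overlap the other calls; inactive = inhibition at 10 µM under 30%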
L3MBTL1 inh-2: L3MBTL1 binding inhibition validated | shares compounds with L3MBTL1 inh-1 | L3MBTL1 methyl-lysine binding inhibition, biochemical qHTS | Potency, µM, actives largely listed as inhibitors | hit rate 91% among 500 | AID 540279; note: potency is the fitted concentration of half-maximal effect; nearly all actives have a fitted effect of over 70% in size
L3MBTL1 ctr: counter-screen for L3MBTL1 inhibitors: AlphaScreen signal interference. shares compounds with L3MBTL1 inh-1. AlphaScreen counterscreen, signal inhibition. Potency, µM (titrated, usually from 57.1 µM), for inactives: top-dose activity change, negative = inhibition, most hits filed as inhibitors. 500 tested, under 10 active. AID 602224; note: potency is the fitted concentration of half-maximal effect; 0% is about no effect
POLI cherry-pick: Human Pol iota inhibitor confirmatory assay. Pol iota primer extension, TAMRA/BHQ fluorescence. hit rate 77% among 1,500. Potency, µM, most hits filed as inhibitors. shares compounds with Pol kappa inh-1; note: potency is the fitted concentration of half-maximal effect
Pol kappa inh-2: Pol kappa (human) inhibition, cherry-pick confirmation | shares compounds with Pol eta inh-1 | purified Pol-kappa, fluorescent strand-displacement substrate | Potency, µM, hits mostly inhibitors | hit rate 76% among 920 | AID 720501; note: potency is the fitted concentration of half-maximal effect
Pol eta inh-2: confirmation of human DNA polymerase eta inhibitors. shares compounds with Pol eta inh-1. Pol eta primer extension, TAMRA/BHQ fluorescence, 10 min. Potency, µM, actives largely listed as inhibitors. hit rate 64% among 2,600. AID 720502; note: potency is the fitted concentration of half-maximal effect
The depositor's hits bear a star; ? = inconclusive; · = not tested or not shown; [ ] = dose if it differs, or a comment. Unless noted, calls come from the whole dose curve; as a rule, active = well fitted curve in the direction sought with a large enough effect; inconclusive = small, poorly fitted or top-dose-only effect, or another doubt; inactive = no such curve, though single readings can be large; an effect the other way counts as inactive or inconclusive.

SMILES	Pol beta inh-1	Pol iota inh	Pol eta inh-1	L3MBTL1 inh-1	Pol kappa inh-1	Pol beta inh-2	Klenow inh	HIV RT inh	POLI cherry-pick	Pol eta inh-2	others
COC(=O)[C@H](CCCN=C(N)N)NC(=O)CCCc1c(-c2ccccc2)[nH]c2c(F)cc(F)cc12	·	·	·	·	-4%[60.1 µM]	·	·	·	·	·
CCCCc1cc(=O)oc2cc(C)c(CN3CCCC3)c(O)c12	5µM*	11µM*	20µM*	?	?	35*	1	12	·	30*
COc1cc(C(c2c(C)[nH][nH]c2=O)c2c(C)[nH][nH]c2=O)ccc1OC(C)C	6%	-2%	-5%	-1%	-13%	·	·	·	·	·
S=C1SCN(Cc2ccccn2)CN1Cc1ccco1	7%	?	6%	28µM*	-8%	·	·	·	·	·	L3MBTL1 inh-2=27*;L3MBTL1 ctr=4%
C[C@H]1CN([C@@H](C)CO)S(=O)(=O)c2ccc(/C=C/c3ccccc3)cc2O[C@H]1CN(C)C(=O)NC1CCCCC1	·	·	-20%	·	·	·	·	·	·	·
Oc1ccc(CN2CCN(Cc3ccccc3)CC2)c2cccnc12	39%	26%	-9%	-2%	-2%	·	·	·	·	·
O=C(Nc1cccc(S(=O)(=O)N2CCCCC2)c1)C1COc2ccccc2O1 (configuration not stated)	·	4%	-24%	0%	-1%	·	·	·	·	·
Cc1ccc(S(=O)(=O)N2CCN(c3nc(-c4cncs4)nc4ccccc34)CC2)cc1	·	-2%	·	·	-1%	·	·	·	·	·
Cc1ccc2c(c1)c(=O)c(C(=O)c1ccccc1)cn2Cc1ccccc1F	-26%	6%	1%	·	-16%	·	·	·	·	·
O=c1cc(-c2ccccc2Cl)c2c([nH]1)CCC2	?	?	6%	28µM*	-16%	·	·	·	·	·	L3MBTL1 inh-2=?;L3MBTL1 ctr=8%
O=C(N/N=C/c1cccc(O)c1)c1ccc(-n2cnnn2)cc1	·	?	-14%	-1%	-10%	·	·	·	·	·
Cc1ccc(CNC(=O)c2ccc(-n3cccc3)cc2)cc1	6.3µM*	14µM*	13µM*	·	22µM*	8.9*	-27	21	19*	30*	Pol kappa inh-2=19*
CCn1c2ccccc2c2cc(N=C3SC(CC(=O)Nc4ccccc4OC)C(=O)N3CCOC)ccc21 (configuration not stated)	?	-14%	?	28µM*	?	·	·	·	·	·	L3MBTL1 inh-2=7.5*;L3MBTL1 ctr=?
CNCCCCCCCCSc1nc(C(C)C)ccc1C(=O)c1cccs1	·	·	·	·	-10%[19.4 µM]	·	·	·	·	·
COc1ccc(CCN2CCC[C@H](CN3CCc4cc(OC)c(OC)cc4CC3=O)C2)cc1OC	·	·	·	·	10%[60.1 µM]	·	·	·	·	·
N=C1/C(=C\c2ccc(-c3cccc(Cl)c3)o2)C(=O)N=C2SC=C(c3ccccc3)N12	10µM*	?	79µM*	35µM*	?	·	·	·	·	·	L3MBTL1 inh-2=27*;L3MBTL1 ctr=?
COc1ccc(N2CCN(C(=O)Cc3ccc(S(=O)(=O)N4CCOCC4)s3)CC2)cc1	13µM*	20µM*	20µM*	?	79µM*	32*	-33	45	42*	48*	POLB valid=83*
Cc1cccc(NC(=O)Nc2cccc3ccccc23)c1	31%	39%	-17%	·	5%	·	·	·	·	·
CCc1nnc(NC(=O)c2cc(-c3ccco3)nc3ccccc23)s1	8.9µM*	1.3µM*	16µM*	?	25µM*	20*	-11	33	?	76*
CC(=O)Nc1ccc(C(=O)Nc2cccc(-c3cnc4ccccc4n3)c2)cc1	4.5µM*	1%	?	·	-12%	14*	-31	-10	30*	?	Pol kappa inh-2=47*
Nc1c(C(=O)OCC(=O)Nc2cccc([N+](=O)[O-])c2)[nH]c(=O)[nH]c1=O	·	?	25µM*	32µM*	-32%	·	·	·	·	·	L3MBTL1 inh-2=24*;L3MBTL1 ctr=8%
CCOCCCn1c(SCc2nc3sc(C(=O)O)c(C)c3c(=O)[nH]2)nnc1-c1ccc(Cl)cc1	-11%	50%	-21%	-15%	-5%	·	·	·	·	·
O=[N+]([O-])c1ccc(O)c(C=Nc2ccc3c(c2)OCO3)c1	53%	-9%	-16%	5%	-11%	·	·	·	·	·
O=C(NC1CCC(O)CC1)c1cc(-c2ccco2)nc2ccccc12 (configuration not stated)	13µM*	35µM*	25µM*	·	?	28*	-17	41	67*	76*	POLB valid=84*
Cc1ccc(-c2cn3c(n2)sc2cc(C(=O)NCCC4=CCCCC4)ccc23)c(C)c1	3%	9%	-6%	·	-18%	·	·	·	·	·
COCCn1c(C)cc(C(=O)COC(=O)c2cc3c(s2)CCC3)c1C	10µM*	?	8.9µM*	10µM*	40µM*	32*	-23	26	38*	67*	POLB valid=84*;L3MBTL1 inh-2=6.7*;L3MBTL1 ctr=?

High-throughput results from PubChem.
